Experimental data taken from PubChem BioAssay AID1159580 (chemical genetic matrix, 2015).
Among all 5,500 compounds or so, about 2,000 (36%) were called active. About 18% were inconclusive and are not listed. The list shows a part of the results. Unmarked numbers belong to inactive results. Cut-off read from the data, not from the text of the source: active = normalized growth mostly below about 0.91 (no sharp cut-off); inconclusive = no clear call, values can overlap the other calls; inactive = mostly above about 0.92.

Assay: chemical genetic growth profiling, strain panel (AID 1159580);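 note: tested at 20 µM; growth read once vehicle control cultures reached saturation at 30 °C; 1 = growth at the plate median or of vehicle wells; lower values mean less growth of the strain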
Details: growth OD
[1] = S. cerevisiae deletion strains, locus YAL013W, strain DEP1, active compounds read low
[2] = S. cerevisiae deletion strains, locus YBR229C, strain ROT2, active compounds read low
[3] = S. cerevisiae deletion strains, locus YDL101C, strain DUN1, active compounds read low
[4] = S. cerevisiae deletion strains, locus YDL134C, strain PPH21, active compounds read low
[5] = S. cerevisiae deletion strains, locus YDR150W, strain NUM1, active compounds read low
[6] = S. cerevisiae deletion strains, locus YEL061C, strain CIN8, active compounds read low
[7] = S. cerevisiae deletion strains, locus YGR078C, strain PAC10, active compounds read low
[8] = S. cerevisiae deletion strains, locus YGR229C, strain SMI1, active compounds read low
[9] = S. cerevisiae deletion strains, locus YHR030C, strain SLT2, active compounds read low
[10] = S. cerevisiae deletion strains, locus YHR087W, strain rtc3, active compounds read low
[11] = S. cerevisiae deletion strains, locus YJR043C, strain POL32, active compounds read low
[12] = S. cerevisiae deletion strains, locus YJR075W, strain HOC1, active compounds read low
[13] = S. cerevisiae deletion strains, locus YLR039C, strain RIC1, active compounds read low
[14] = S. cerevisiae deletion strains, locus YLR058C, strain SHM2 (second series), active compounds read low
[15] = S. cerevisiae deletion strains, locus YLR085C, strain ARP6, active compounds read low
[16] = S. cerevisiae deletion strains, locus YLR262C, strain YPT6, active compounds read low
[17] = S. cerevisiae deletion strains, locus YML094W, strain GIM5, active compounds read low
[18] = S. cerevisiae deletion strains, locus YMR219W, strain ESC1, active compounds read low
[19] = S. cerevisiae deletion strains, locus YMR263W, strain SAP30, active compounds read low
[20] = S. cerevisiae deletion strains, locus YNL153C, strain GIM3, active compounds read low
[21] = S. cerevisiae deletion strains, locus YNL298W, strain CLA4 (second series), active compounds read low
[22] = S. cerevisiae deletion strains, locus YNL322C, strain KRE1, active compounds read low
[23] = S. cerevisiae deletion strains, locus YNR030W, strain Alg12, active compounds read low
[24] = S. cerevisiae deletion strains, locus YPL055C, strain LGE1, active compounds read low
[25] = S. cerevisiae deletion strains, locus YPL241C, strain CIN2, active compounds read low
[26] = S. cerevisiae deletion strains, locus YPR135W, strain CTF4, active compounds read low

CCN1CN=C(SCc2ccc(C)cc2)NC1 showed a normalized growth [1] of 0.986, a normalized growth [2] of 0.992 and a normalized growth [3] of 0.991. The normalized growth [4] was 1, the normalized growth [5] was 0.932 and the normalized growth [6] was 0.997. It also gave a normalized growth [7] of 0.983, a normalized growth [8] of 1 and a normalized growth [9] of 0.915. It also gave a normalized growth [10] of 0.968, a normalized growth [11] of 0.976 and a normalized growth [12] of 0.986. The normalized growth [13] was 0.977, the normalized growth [14] was 0.977 and the normalized growth [15] was 0.997. For the same molecule, the normalized growth [16] was 0.974, the normalized growth [17] was 0.998 and the normalized growth [18] was 0.994. It also gave a normalized growth [19] of 0.974, a normalized growth (S. cerevisiae deletion strains, locus YMR307W, strain GAS1, active compounds read low) of 1.05 and a normalized growth [20] of 0.98. For the same molecule, the normalized growth [21] was 0.975, the normalized growth [22] was 0.994 and the normalized growth [23] was 0.986. It also gave a normalized growth [24] of 0.947, a normalized growth [25] of 0.978 and a normalized growth [26] of 0.904.

With COc1cc(NC(=O)NS(=O)(=O)c2ccc(C)cc2)cc(C(F)(F)F)c1 the normalized growth [1] was 0.991, the normalized growth [2] was 0.995 and the normalized growth (S. cerevisiae deletion strains, locus YCL061C, strain MRC1, active compounds read low) was 0.987. The normalized growth [3] was 0.99, the normalized growth [4] was 1 and the normalized growth [5] was 0.91. For the same molecule, the normalized growth [6] was 1.02, the normalized growth [7] was 0.995 and the normalized growth [8] was 0.996. For the same molecule, the normalized growth [9] was 1.1, the normalized growth [10] was 0.994 and the normalized growth [11] was 0.998. It also gave a normalized growth [12] of 0.965, a normalized growth [13] of 0.925 and a normalized growth [14] of 0.999. For the same molecule, the normalized growth [15] was 1.05, the normalized growth [16] was 0.907 and the normalized growth [17] was 1.01. For the same molecule, the normalized growth [18] was 0.997, the normalized growth [19] was 1 and the normalized growth [20] was 0.995. It also gave a normalized growth [21] of 1.03, a normalized growth [22] of 0.986 and a normalized growth [23] of 1.03. It also gave a normalized growth (S. cerevisiae deletion strains, locus YOL006C, strain TOP1, active compounds read low) of 1.06, a normalized growth [24] of 0.966 and a normalized growth [25] of 1.11. It also gave a normalized growth [26] of 1.02 and a normalized growth (S. cerevisiae strains, strain wild type, active compounds read low) of 1.

COc1cc(NC(=S)Nc2ccccc2OC(F)(F)F)cc(C(F)(F)F)c1 gave a normalized growth (S. cerevisiae deletion strains, locus YAR019C, strain CDC15, active compounds read low) of 0.969, a normalized growth (S. cerevisiae deletion strains, locus YBL105C, strain PKC1, active compounds read low) of 0.977 and a normalized growth (S. cerevisiae deletion strains, locus YBR135W, strain CKS1, active compounds read low) of 0.977. It also gave a normalized growth (S. cerevisiae deletion strains, locus YBR136W, strain MEC1, active compounds read low) of 0.975, a normalized growth (S. cerevisiae deletion strains, locus YBR160W, strain CDC28, active compounds read low) of 0.972 and a normalized growth (S. cerevisiae deletion strains, locus YDL017W, strain CDC7, active compounds read low) of 0.982. It also gave a normalized growth (S. cerevisiae deletion strains, locus YDL028C, strain MPS1, active compounds read low) of 0.962, a normalized growth [3] of 0.99 and a normalized growth (S. cerevisiae deletion strains, locus YDL108W, strain KIN28, active compounds read low) of 0.965. The normalized growth (S. cerevisiae deletion strains, locus YDL132W, strain cdc53, active compounds read low) was 0.974, the normalized growth (S. cerevisiae deletion strains, locus YDL214C, strain PRR2, active compounds read low) was 0.937 and the normalized growth (S. cerevisiae deletion strains, locus YDR052C, strain DBF4, active compounds read low) was 0.991. For the same molecule, the normalized growth (S. cerevisiae deletion strains, locus YDR054C, strain cdc34, active compounds read low) was 0.975, the normalized growth (S. cerevisiae deletion strains, locus YDR226W, strain ADK1, active compounds read low) was 0.977 and the normalized growth (S. cerevisiae deletion strains, locus YDR477W, strain SNF1, active compounds read low) was 0.945. The normalized growth (S. cerevisiae deletion strains, locus YER123W, strain YCK3, active compounds read low) was 0.931, the normalized growth (S. cerevisiae deletion strains, locus YER133W, strain GLC7, active compounds read low) was 0.948 and the normalized growth (S. cerevisiae deletion strains, locus YFL009W, strain cdc4, active compounds read low) was 0.967. For the same molecule, the normalized growth (S. cerevisiae deletion strains, locus YFL029C, strain CAK1, active compounds read low) was 0.962, the normalized growth (S. cerevisiae deletion strains, locus YFR003C, strain YPI1, active compounds read low) was 0.987 and the normalized growth (S. cerevisiae deletion strains, locus YFR019W, strain FAB1, active compounds read low) was 0.983. The normalized growth (S. cerevisiae deletion strains, locus YFR028C, strain CDC14, active compounds read low) was 0.969, the normalized growth (S. cerevisiae deletion strains, locus YGR040W, strain KSS1, active compounds read low) was 0.951 and the normalized growth (S. cerevisiae deletion strains, locus YGR052W, strain FMP48, active compounds read low) was 0.994. The normalized growth (S. cerevisiae deletion strains, locus YGR092W, strain DBF2, active compounds read low) was 0.962, the normalized growth [9] was 0.824 (active) and the normalized growth (S. cerevisiae deletion strains, locus YHR079C, strain IRE1, active compounds read low) was 0.985. The normalized growth (S. cerevisiae deletion strains, locus YHR082C, strain KSP1, active compounds read low) was 0.972, the normalized growth (S. cerevisiae deletion strains, locus YHR205W, strain SCH9, active compounds read low) was 0.922 and the normalized growth (S. cerevisiae deletion strains, locus YIL147C, strain SLN1, active compounds read low) was 0.961. The normalized growth (S. cerevisiae deletion strains, locus YJL095W, strain BCK1, active compounds read low) was 0.956, the normalized growth (S. cerevisiae deletion strains, locus YJL128C, strain PBS2, active compounds read low) was 0.929 and the normalized growth (S. cerevisiae deletion strains, locus YJL157C, strain FAR1, active compounds read low) was 0.962. For the same molecule, the normalized growth (S. cerevisiae deletion strains, locus YJR016C, strain ILV3, active compounds read low) was 0.989, the normalized growth (S. cerevisiae deletion strains, locus YJR066W, strain TOR1 (second series), active compounds read low) was 1 and the normalized growth (S. cerevisiae deletion strains, locus YJR066W, strain TOR1, active compounds read low) was 0.926. For the same molecule, the normalized growth (S. cerevisiae deletion strains, locus YKL048C, strain ELM1, active compounds read low) was 0.971, the normalized growth (S. cerevisiae deletion strains, locus YKL067W, strain YNK1, active compounds read low) was 0.926 and the normalized growth (S. cerevisiae deletion strains, locus YKL101W, strain HSL1, active compounds read low) was 0.937. It also gave a normalized growth (S. cerevisiae deletion strains, locus YKL193C, strain SDS22, active compounds read low) of 0.977, a normalized growth (S. cerevisiae deletion strains, locus YKL203C, strain TOR2, active compounds read low) of 1.03 and a normalized growth (S. cerevisiae deletion strains, locus YLR113W, strain HOG1, active compounds read low) of 0.886. For the same molecule, the normalized growth (S. cerevisiae deletion strains, locus YLR133W, strain CKI1, active compounds read low) was 0.96, the normalized growth (S. cerevisiae deletion strains, locus YLR403W, strain SFP1, active compounds read low) was 0.968 and the normalized growth (S. cerevisiae deletion strains, locus YML070W, strain DAK1, active compounds read low) was 0.94. It also gave a normalized growth (S. cerevisiae deletion strains, locus YMR001C, strain CDC5, active compounds read low) of 0.959, a normalized growth (S. cerevisiae deletion strains, locus YMR205C, strain PFK2 (second series), active compounds read low) of 0.962 and a normalized growth (S. cerevisiae deletion strains, locus YMR277W, strain FCP1, active compounds read low) of 0.954. For the same molecule, the normalized growth (S. cerevisiae deletion strains, locus YNL006W, strain LST8, active compounds read low) was 0.978, the normalized growth (S. cerevisiae deletion strains, locus YNL020C, strain ARK1, active compounds read low) was 0.965 and the normalized growth (S. cerevisiae deletion strains, locus YNL161W, strain CBK1, active compounds read low) was 0.977. It also gave a normalized growth (S. cerevisiae deletion strains, locus YNL183C, strain NPR1, active compounds read low) of 1.01, a normalized growth (S. cerevisiae deletion strains, locus YNL207W, strain RIO2, active compounds read low) of 0.985 and a normalized growth (S. cerevisiae deletion strains, locus YNL222W, strain SSU72, active compounds read low) of 0.965. It also gave a normalized growth (S. cerevisiae deletion strains, locus YNL307C, strain MCK1 (second series), active compounds read low) of 0.956, a normalized growth (S. cerevisiae deletion strains, locus YOL078W, strain AVO1, active compounds read low) of 0.97 and a normalized growth (S. cerevisiae deletion strains, locus YOL136C, strain PFK27, active compounds read low) of 0.935. It also gave a normalized growth (S. cerevisiae deletion strains, locus YOR061W, strain CKA2, active compounds read low) of 0.962, a normalized growth (S. cerevisiae deletion strains, locus YOR119C, strain RIO1, active compounds read low) of 0.964 and a normalized growth (S. cerevisiae deletion strains, locus YOR231W, strain MKK1, active compounds read low) of 0.945. The normalized growth (S. cerevisiae deletion strains, locus YOR329C, strain SCD5, active compounds read low) was 0.99, the normalized growth (S. cerevisiae deletion strains, locus YPL031C, strain PHO85, active compounds read low) was 0.957 and the normalized growth (S. cerevisiae deletion strains, locus YPL153C, strain RAD53, active compounds read low) was 0.952. For the same molecule, the normalized growth (S. cerevisiae deletion strains, locus YPL204W, strain HRR25, active compounds read low) was 0.957, the normalized growth (S. cerevisiae deletion strains, locus YPL209C, strain IPL1, active compounds read low) was 0.976 and the normalized growth (S. cerevisiae deletion strains, locus YPL256C, strain CLN2, active compounds read low) was 0.927. The normalized growth (S. cerevisiae deletion strains, locus YPR025C, strain CCL1, active compounds read low) was 0.984, the normalized growth (S. cerevisiae deletion strains, locus YPR106W, strain ISR1, active compounds read low) was 0.974 and the normalized growth (S. cerevisiae deletion strains, locus YPR111W, strain DBF20, active compounds read low) was 0.953. For the same molecule, the normalized growth (S. cerevisiae deletion strains, strain NNK1, active compounds read low) was 0.974 and the normalized growth (S. cerevisiae deletion strains, strain TSCII, active compounds read low) was 0.97.
